Only some compounds are listed: those with a hit (about 2.5% of all), similar ones and a draw of the others.
MEKK3 PB1 HTS = raises or lowers MEK5 binding to the human MEKK3 PB1 domain; hit rate 1.4% among 290,000; Q99759; bead-based flow cytometry, Alexa488-MEK5 binding to MEKK3; actives lie on both sides; 0 = blocked by unlabeled MEK5, 100 = vehicle; binding response (% of control), % at 10 µM;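 active = binding response more than 3 SD above or below the average of its plate-row segment, actives on both sides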;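 note: Alexa488 bead fluorescence after subtracting the streptavidin-only scavenger bead signal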
MEKK2wt PB1 HTS = raises or lowers MEK5 binding to wildtype human MEKK2 PB1 domain; Q9Y2U5; bead flow cytometry, Alexa488-MEK5 binding to MEKK2 WT; actives lie on both sides; binding response (% of control), % at 10 µM; hit rate 1.1% among 290,000; AID 1531; in the data active = binding response below about 67% or above about 130%
MEKK2 mut-MEK5 = signal of MEK5 binding to mutant human MEKK2 PB1 domain | bead flow cytometry, Alexa488-MEK5 binding to MEKK2 mutant | percent response, % at 10 µM | hit rate 0.35% among 290,000; in the data active = percent response above about 24%, passing the limit was not always enough
GRK2 aptamer HTS = inhibitors of human GRK2 displacing RNA aptamer. P25098. bead flow cytometry, FAM-aptamer displacement from GRK2. inhibition of aptamer binding, % at 10 µM. hit rate 0.59% among 330,000;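 active = inhibition of aptamer binding above 40%, roughly 3 SD of noise, on plates passing a quality check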;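 note: median bead fluorescence of bound FAM aptamer so fluorescent compounds give negative values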
Target sequence (P25098 whole entry, looked up): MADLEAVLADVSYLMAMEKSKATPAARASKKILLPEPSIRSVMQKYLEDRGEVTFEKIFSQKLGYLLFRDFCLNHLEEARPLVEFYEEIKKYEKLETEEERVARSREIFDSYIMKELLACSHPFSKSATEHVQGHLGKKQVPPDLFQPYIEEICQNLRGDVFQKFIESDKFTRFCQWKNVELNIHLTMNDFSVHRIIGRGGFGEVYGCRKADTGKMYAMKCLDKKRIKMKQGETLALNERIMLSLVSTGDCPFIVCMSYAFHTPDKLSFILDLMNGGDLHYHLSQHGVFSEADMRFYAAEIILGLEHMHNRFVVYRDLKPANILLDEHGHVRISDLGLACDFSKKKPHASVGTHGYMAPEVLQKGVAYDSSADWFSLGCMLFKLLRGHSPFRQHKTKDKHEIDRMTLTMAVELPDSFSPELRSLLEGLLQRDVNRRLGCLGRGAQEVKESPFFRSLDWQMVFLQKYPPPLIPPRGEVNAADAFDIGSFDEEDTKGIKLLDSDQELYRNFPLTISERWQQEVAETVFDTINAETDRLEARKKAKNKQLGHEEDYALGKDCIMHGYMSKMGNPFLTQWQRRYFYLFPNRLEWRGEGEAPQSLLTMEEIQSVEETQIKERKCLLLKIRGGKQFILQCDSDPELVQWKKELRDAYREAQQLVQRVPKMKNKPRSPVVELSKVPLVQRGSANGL
GRK2 CP1 = human GRK2 inhibition confirmation, cherry pick 1; shares compounds with GRK2 aptamer HTS; bead-bound GRK2, FAM-aptamer displacement, flow cytometry; aptamer displacement, % at 10 µM; hit rate 4% among 2,000; AID 504451;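 active = aptamer displacement above 40%, near three times the noise of non-fluorescent compounds, on plates passing quality checks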;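 note: negative values mostly reflect intrinsic compound fluorescence rather than true enhancement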
FAM quench CP1 = aptamer fluorescence quenching in GRK2 counter-screen. shares compounds with GRK2 aptamer HTS. fluorescence response (% of DMSO), % at 10 µM. AID 504580. Carboxyfluorescein RNA aptamer on beads, flow cytometry quenching; hits give low values. 2,000 tested, under 10 active;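 active = compounds that quench the bead-bound fluorescent RNA probe, cutting fluorescence to under half of the solvent control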;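 note: counterscreen run without GRK2 so only probe quenching by compound is measured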
GRK2 confirm 2 = confirmation of human GRK2 inhibitors binding RNA aptamer site. shares compounds with GRK2 aptamer HTS. bead-bound GRK2, FAM-aptamer displacement, flow cytometry. inhibition of aptamer binding, % at 10 µM. 360 tested, under 10 active. AID 504782;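 active = inhibition of aptamer binding above 40%, about triple the noise seen with nonglowing compounds, on plates passing quality control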;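 note: negative values mostly come from compounds that fluoresce themselves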
FAM quench CP2 = counter-screen for GRK2 binding hits: quenchers of fluorescent RNA aptamer. carboxyfluorescein RNA aptamer beads, flow cytometry quenching; hits give low values. fluorescence response vs DMSO, % at 10 µM. AID 588494. 360 tested, under 10 active. shares compounds with GRK2 aptamer HTS;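 active = response vs DMSO under 50%, meaning signal dropped by over half, treated as fluorescence quencher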;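 note: labelled aptamer on streptavidin beads without GRK2 as a quench counter-screen; 100% = bead fluorescence of DMSO wells and lower means quenching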
Starred values were filed as active, the others as inactive; / = no result shown.

SMILES	MEKK3 PB1 HTS	MEKK2wt PB1 HTS	MEKK2 mut-MEK5	GRK2 aptamer HTS	GRK2 CP1	FAM quench CP1	others
CCOC(=O)N1CCN(C(=O)c2ccc(NS(=O)(=O)c3ccc4[nH]c(=O)[nH]c4c3)cc2)CC1	/	/	/	1.0	/	/
Cc1ccc(CNC(=O)c2cccc(OCc3c(C)noc3C)c2)cc1	108.0	106.0	6.0	1.0	-3.2	94.6
O=C(COc1ccc(Br)cc1)N/N=C1\SCC(=O)N1c1ccc(F)cc1	97.0	99.0	-2.0	0.0	/	/
COc1ccc(S(=O)(=O)N2CCN(C(=O)C3CCCO3)CC2)cc1 (stereo not given)	102.0	108.0	9.0	0.0	/	/
O=C(/C=C/c1cccs1)Nc1nncs1	99.0	103.0	1.0	3.0	/	/
CCCCOC(C)n1cc(F)c(=O)[nH]c1=O (stereo not given)	91.0	94.0	-2.0	0.0	/	/
Cc1noc(C)c1COc1cccc(C(=O)Nc2ccccc2)c1	/	/	/	2.0	/	/
Cc1[nH]nc2c1/C(=N\O)CCC2	105.0	106.0	2.0	40.0	-2.7	101.8
CC(=O)Nc1ccc(NC(=O)C(C)OC(=O)/C=C/c2cnc3ccccc3n2)cc1 (stereo not given)	95.0	96.0	3.0	3.0	/	/
CC(C)Cn1c(CN(C)Cc2ccccc2)nc2c1c(=O)n(C)c(=O)n2C	111.0	111.0	7.0	76.0*	-3.5	98.0
COc1cc(OC)cc(C(=O)Nc2ncn[nH]2)c1	/	/	/	77.0*	-5.3	100.8
NS(=O)(=O)c1ccc(CNC(=S)NC2CCCCC2)cc1	97.0	94.0	-3.0	2.0	/	/
O=C(NC(=S)NCc1ccccc1)c1ccc2c(c1)OCO2	94.0	99.0	-4.0	94.0*	/	/	GRK2 confirm 2=-34.7;FAM quench CP2=100.0
O=C(OCc1nnc(-c2ccccc2)o1)C1CC(=O)N(CCc2ccccc2)C1 (stereo not given)	/	/	/	3.0	0.9	102.0
COc1ccc(CC(=O)NNc2ncnc3c2cnn3Cc2ccccc2)cc1OC	86.0	88.0	-19.0	3.0	/	/
CCc1nonc1NC(=O)COc1cc(C)c(Cl)c(C)c1	102.0	104.0	6.0	70.0*	-3.1	96.7
CC(C)(O)C1CC[C@@](C)([C@@H]2CC[C@]3(C)[C@H]2[C@H](O)CC2[C@@]4(C)CCC(O)C(C)(C)C4C(OC4OC(CO)C(O)C(O)C4O[C@@H]4OCC(O)C(O)C4O)C[C@]23C)O1 (stereo not given in full)	/	/	/	0.0	-2.0	99.9
O=C(NC1CCCCC1)C(c1ccc2ncccc2c1)N(Cc1ccc(F)cc1)C(=O)c1ccc2c(c1)OCCO2 (stereo not given)	/	/	/	48.0*	1.6	99.9
CCOc1nc(NC(=O)NS(=O)(=O)c2cccc(Cl)c2)nc(-c2ccccc2)n1	105.0	107.0	-1.0	5.0	/	/
O=C(CCc1nc2ccccc2c(=O)[nH]1)Nc1ccc(F)c([N+](=O)[O-])c1	96.0	82.0	-8.0	46.0*	1.2	107.8
CC(Oc1ccccc1Cl)C(=O)N1CCOCC1 (stereo not given)	96.0	106.0	1.0	43.0*	/	/	GRK2 confirm 2=2.5;FAM quench CP2=100.0
CO[C@H]1O[C@H](C)[C@@H](O)C[C@H]1NC(=O)OCc1ccccc1	105.0	111.0	6.0	3.0	/	/
CCOC(=O)N1CCN(S(=O)(=O)c2ccc(C(=O)N(CCN(CC)CC)c3nc4ccc(C)cc4s3)cc2)CC1	107.0	130.0	20.0	5.0	/	/
COc1ccc(-c2ncncc2-c2csc(C)n2)c(O)c1OC	99.0	101.0	6.0	0.0	/	/
COc1ccc(OCC(=O)Nc2c3c(nn2-c2ccc(OC)cc2)CS(=O)(=O)C3)cc1	97.0	103.0	5.0	3.0	/	/
SMILES	MEKK3 PB1 HTS	MEKK2wt PB1 HTS	MEKK2 mut-MEK5	GRK2 aptamer HTS	GRK2 CP1	FAM quench CP1	others
Cn1nccc1C(=O)N1CCN(c2ccccc2F)CC1	102.0	102.0	2.0	0.0	/	/
O=C(NC1CCCCC1)N1CCSC1=Nc1ccccc1	98.0	96.0	-1.0	43.0*	1.3	93.1
CCOc1ccc(N(CC(=O)N/N=C/c2ccccn2)S(=O)(=O)c2ccc(Cl)cc2)cc1	103.0	105.0	6.0	1.0	/	/
O=C(CSc1nnc(COc2ccccc2)o1)NCCc1ccccc1	102.0	111.0	3.0	1.0	/	/
CC(C)Sc1nc2c([nH]1)c(=N)ncn2Cc1ccccc1	106.0	100.0	-2.0	81.0*	-0.3	97.4
CCCOc1ccc(N2CC(C(=O)Nc3ccccc3C(=O)NC)CC2=O)cc1 (stereo not given)	102.0	96.0	-3.0	47.0*	-0.3	98.0
Cc1ccccc1-c1nc(CS(=O)(=O)CC(=O)NCc2ccc3c(c2)OCO3)c(C)o1	111.0	108.0	6.0	83.0*	0.3	88.6	GRK2 confirm 2=10.8;FAM quench CP2=97.0
CCc1ccc(NC(=O)Cn2nnc(C(=O)NCc3ccco3)c2N)cc1	102.0	102.0	-4.0	0.0	/	/
O=C(CNc1cccc(F)c1)N1CCc2ccccc2C1	107.0	105.0	7.0	51.0*	/	/	GRK2 confirm 2=24.6;FAM quench CP2=102.0
CCc1c(C)nc2ncnn2c1N1CCCC(C(=O)NCc2cccs2)C1 (stereo not given)	93.0	92.0	-7.0	51.0*	-0.4	99.2
COc1ccc(C2C(C(=O)Nc3cc(C)on3)c3ccccc3C(=O)N2C)cc1 (stereo not given)	107.0	95.0	1.0	0.0	/	/
COc1ccc(C2=NO[C@@H]3C(=O)N(c4ccc5c(c4)OCCO5)C(=O)[C@H]23)cc1OC	98.0	92.0	-2.0	0.0	/	/	GRK2 confirm 2=17.7;FAM quench CP2=104.0
Cc1ccc(Cn2c(SC3CCOC3=O)nc3ccccc3c2=O)cc1 (stereo not given)	100.0	105.0	6.0	43.0*	/	/	GRK2 confirm 2=-2.1;FAM quench CP2=99.0
COc1ccc(C2C3C=CCC(c4cccc(-c5ccc(C)cc5)c4)C3C(=O)N2Cc2ccccc2)cc1Cl (stereo not given)	96.0	95.0	1.0	3.0	-2.8	96.6
CCOCCCNC(=O)/C(C#N)=C/c1cc(Br)c(O)c(Br)c1	106.0	104.0	8.0	/	/	/
Cc1ccccc1SCC(=O)NCC(c1ccc(F)cc1)N1CCOCC1 (stereo not given)	/	/	/	45.0*	/	/	GRK2 confirm 2=-14.3;FAM quench CP2=90.0
CCC(=C(c1ccc(OC)cc1)c1ccc(OC)cc1)c1cn(CC(O)CN2CCN(C)CC2)c2ccccc12 (stereo not given)	/	/	/	0.0	/	/
Cc1ccc(OCCCC(=O)N(C)CC(=O)Nc2ccccc2Cl)cc1	/	/	/	1.0	/	/
COc1ccc(Cl)cc1NC(=O)C1CCCN(c2ncnc3c2nc2n3CCCCC2)C1 (stereo not given)	95.0	93.0	-5.0	3.0	/	/
C=CCn1c(SCC(=O)Nc2ncc(Cc3ccc(Br)cc3)s2)nnc1-c1ccncc1	83.0	88.0	-9.0	91.0*	7.5	97.3
CCN1CCN(c2cc(C)c3cc(NC(=S)N(C)Cc4ccccc4)ccc3n2)CC1	107.0	127.0	10.0	1.0	1.3	97.9
